Screens from PubChem.
CtBP-E1A blk: CtBP/E1A binding inhibition. AlphaScreen GST-E1A/His-CtBP binding, 1536-well; stronger effect = lower value. activity change, % (test concentration not listed). 340,000 compounds, 0.49% hits; in the data active = activity change below about -65%; inconclusive = mostly about -30% to -63%; note: % is set by controls: 0 for no effect and ±100 for the full control effect
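Steps: dispense buffer (Tris pH 8.0, NaCl 300 mM, TCEP 1 mM, BSA, Tween 20); add 5X protein mix (GST-E1A, His-CtBP, 125 nM each); pin 23 nL compound; 2 h at 37 °C, dark; add 5X beads (50 ug/mL); 1 h; read.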
Six1-Eya2 blk: inhibitors of human Six1/Eya2 interaction. activity change, % (concentration not given with the values). Q15475+O00167. 360,000 compounds, 0.56% hits. AlphaScreen GST-Six1/His-Eya2 binding, biochemical; stronger effect = lower value. AID 651725; in the data active = activity change below about -65%; inconclusive = mostly about -30% to -63%; note: % is set by controls: 0 for no effect and ±100 for the full control effect
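Homogeneous AlphaScreen proximity assay pairing GST-Six1 with His-tagged Eya2 (added as 5X mix: 250 nM and 500 nM) in 50 mM Tris pH 8.0, 300 mM NaCl, 1 mM TCEP. Glutathione donor and nickel acceptor beads; 1 h, 37 °C, dark.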
BAZ2B inh: BAZ2B (human) inhibition; AlphaScreen BAZ2B-H3K14Ac peptide displacement; Q9UIF8; 360,000 compounds, 4.4% hits; Potency, µM (series often up to 114 µM), for inactives: at the top dose activity change, negative = inhibition, usual class: inhibitors; note: potency is the fitted concentration of half-maximal effect; % is set by controls: 0 for no effect and ±100 for the full control effect; nearly all actives have a fitted effect of over 60% in size
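AlphaScreen luminescence quantifies BAZ2B engagement of H3K14Ac peptide; the protein and biotinylated peptide are both at 50 nM final, buffer PBS pH 7.4 with 0.01% Tween-20, all steps at room temperature.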
G9a inh: blocks human histone lysine methyltransferase G9a. G9a H3K9 monomethylation, AlphaScreen, 2 h. Potency, µM (top dose mostly 102 µM), inactives show top-dose activity, negative = inhibition, usual class: inhibitors. AID 504332. 350,000 compounds, 8.8% hits; note: potency is the fitted concentration of half-maximal effect; % is set by controls: 0 for no effect and ±100 for the full control effect; nearly all actives have a fitted effect of over 75% in size
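Signal arises when biotinylated H3K9 peptide, once monomethylated, bridges streptavidin donor and antibody-captured acceptor beads. Enzyme at 20 nM was preincubated 15 min with test compounds; peptide 500 nM and SAM 20 uM then reacted for 2 h.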
JMJD2A Tudor inh: blocks the human JMJD2A Tudor domain | O75164 | AlphaScreen JMJD2A-Tudor / H3K4me3 peptide binding | Potency, µM (series often up to 114 µM), without a hit: top-dose activity change, negative = inhibition, most hits filed as inhibitors | 390,000 compounds, 4.4% hits | AID 504339; note: potency is the fitted concentration of half-maximal effect; % is set by controls: 0 for no effect and ±100 for the full control effect; nearly all actives have a fitted effect of over 50% in size
Target sequence (O75164 whole entry, looked up, the tested form may be a part): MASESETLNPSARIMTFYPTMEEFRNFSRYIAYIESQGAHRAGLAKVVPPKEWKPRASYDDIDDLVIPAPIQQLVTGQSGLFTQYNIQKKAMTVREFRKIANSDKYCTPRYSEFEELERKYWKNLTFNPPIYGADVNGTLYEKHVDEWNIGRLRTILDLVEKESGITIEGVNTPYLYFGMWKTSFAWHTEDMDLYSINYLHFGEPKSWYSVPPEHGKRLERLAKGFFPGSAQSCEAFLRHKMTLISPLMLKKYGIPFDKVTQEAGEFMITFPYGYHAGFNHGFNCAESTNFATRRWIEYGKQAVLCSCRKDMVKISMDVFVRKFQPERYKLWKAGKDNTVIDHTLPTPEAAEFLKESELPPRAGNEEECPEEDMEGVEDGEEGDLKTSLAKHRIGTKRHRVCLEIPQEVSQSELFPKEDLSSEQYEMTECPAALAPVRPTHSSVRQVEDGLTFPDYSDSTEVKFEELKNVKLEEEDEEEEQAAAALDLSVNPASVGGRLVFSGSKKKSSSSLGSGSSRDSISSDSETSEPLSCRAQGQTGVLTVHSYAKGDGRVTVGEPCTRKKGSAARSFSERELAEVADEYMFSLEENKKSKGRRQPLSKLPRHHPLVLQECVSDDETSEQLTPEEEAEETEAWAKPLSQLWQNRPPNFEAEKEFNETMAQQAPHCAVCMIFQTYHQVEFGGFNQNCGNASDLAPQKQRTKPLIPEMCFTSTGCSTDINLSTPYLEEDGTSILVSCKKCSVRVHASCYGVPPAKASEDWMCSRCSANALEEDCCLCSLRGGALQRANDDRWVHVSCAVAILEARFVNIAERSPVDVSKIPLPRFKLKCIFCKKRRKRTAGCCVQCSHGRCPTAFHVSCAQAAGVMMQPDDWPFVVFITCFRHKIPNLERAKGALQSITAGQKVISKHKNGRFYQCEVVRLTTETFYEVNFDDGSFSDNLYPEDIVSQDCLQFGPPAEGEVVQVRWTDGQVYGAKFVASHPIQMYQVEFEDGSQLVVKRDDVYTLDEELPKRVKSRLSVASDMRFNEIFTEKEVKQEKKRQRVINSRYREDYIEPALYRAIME
HP1b chromo inh: blocks HP1-beta chromodomain binding to methylated histone tails; AlphaScreen HP1-beta / biotin-H3K9me3 peptide binding; Potency, µM (series often up to 114 µM), without a hit: at the top dose activity change, negative = inhibition, usual class: inhibitors; 390,000 compounds, 0.56% hits; P83916; note: potency is the fitted concentration of half-maximal effect; nearly all actives have a fitted effect of over 70% in size
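AlphaScreen: HP1-beta (50 nM) preformed 30 min with biotin-H3(1-18)K9me3 peptide (50 nM) in PBS pH 7.4, 0.01% Tween-20. Compound added for 30 min at RT, then streptavidin donor/nickel chelate acceptor beads (10 ug/mL) for 30 min.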
The depositor's hits bear a star; u = inconclusive; x = no result given; [ ] = another dose, or the depositor's remark. The list is not random: actives were taken first. Their share in the collection is about 10%. Unless noted, calls come from the whole dose curve; as a rule, active = well fitted inhibition curve with a large enough effect; inconclusive = small, poorly fitted or top-dose-only effect; inactive = no such curve, though single readings can be large or run the other way.

SMILES	CtBP-E1A blk	Six1-Eya2 blk	BAZ2B inh	G9a inh	JMJD2A Tudor inh	HP1b chromo inh
O=[N+]([O-])c1ccc(N2CCN(Cc3cccc([N+](=O)[O-])c3)CC2)cc1	-28.6	-17.5	u	-11.2%	u	-6.8%
COc1cc(NS(=O)(=O)c2ccc(NC(=O)c3cccs3)cc2)nc(OC)n1	-5.9	-27.5	-14.6%	-14.1%	-18.7%	-3.0%
Cc1ccc(NCCCn2ccc(NC(=O)OCc3ccccc3)nc2=O)cc1C	-19.8	u	x	x	56.2µM*	u
COc1cc(C(=O)NCC(c2cccnc2)N2CCc3ccccc32)cc(OC)c1OC (configuration not stated)	x	x	5.5%	-5.5%[59 µM]	-7.9%	18.8%
CCOC(=O)c1cc(S(=O)(=O)N2CCN(c3ccc(F)cc3)CC2)[nH]n1	x	x	u	28.2µM*	-21.1%	7.3%[57 µM]
COc1ccc(C(=O)Nc2c(O)ccc3ccccc23)cc1	2.0	-27.8	x	x	79.4µM*	u
CCNc1ncc2nc(-c3cccs3)c(=O)n(CCc3ccccc3)c2n1	x	x	x	11.6%[0.501 µM]	x	x
CNC(=O)c1[nH]cnc1C(=O)Nc1ccc(F)cc1	-12.0	-11.5	-10.4%	11.9%[2.33 µM]	-9.3%	21.0%
COc1cccc(NC(=O)c2cc(CN3CCOCC3)on2)c1	x	x	-4.6%	16.8%[59 µM]	-16.7%	18.6%
COc1cc(NS(=O)(=O)c2ccc(NC(=S)NC(=O)c3sc4cc(F)ccc4c3Cl)cc2)nc(OC)n1	4.2	0.0	-28.6%	u	u	u
CC(C)(C)C1=CC(=Nc2ccccc2N)C=C(C(C)(C)C)C1=O	-79.3*	-80.6*	3.7%	29.1%[59 µM]	3.98µM*	4.47µM*
CC(=O)c1ccc(N2CCN(CC(O)COC(c3ccccc3)c3ccccc3)CC2)cc1 (configuration not stated)	-7.9	-26.7	17.8µM*	20µM*	10µM*	22.4µM*
O=C(Nc1ccc(N2CCCC2)cc1)c1ccc2ccccc2c1	-3.5	-4.3	0.8%	6.31µM*	-10.4%	11.3%
CCC(C)NCCCOc1ccc(Cl)cc1C(C)(C)C (configuration not stated)	-4.1	8.3	50.1µM*	12.6µM*	3.16µM*	u
CCOC(=O)Cc1c(C(=O)OCC)nnc2c(-c3ccccc3)c(C)nn12	x	x	u	u	u	-6.8%
c1ccc(OCC2CCNCC2)nc1	1.5	4.7	-20.4%	79.4µM*	-11.5%	12.2%
Cc1cccc(N2CCN(C(=O)Cn3ncc4c3-c3ccccc3OC4)CC2)c1C	x	x	-21.9%	u	-29.5%	10.8%
COC(=O)c1[nH]c2ccccc2c1NC(=O)CN1CCN(Cc2ccc3c(c2)OCO3)CC1	-0.3	-6.0	-29.5%	u	79.4µM*	1.3%
Cc1cc(C)c2c(CC(=O)Nc3ccc(S(=O)(=O)Nc4ncccn4)cc3)coc2c1	x	x	-11.3%	u	-19.1%	15.0%
COc1ccc2c(ccc[n+]2CC(=O)c2ccccc2)c1	8.9	1.7	-26.3%	-4.6%	8.3%	41.0%
CCc1ccccc1N1C(=O)N(C)c2ccccc2S1(=O)=O	x	x	5.3%	13.9%[59 µM]	-6.0%	17.0%
O=C(/C=C/c1ccc(Br)o1)Nc1nccs1	x	-8.9	-14.5%	44.7µM*	31.6µM*	u
O=C(Nc1nnc(-c2ccncc2)o1)c1ccc(Br)s1	-4.5	u	70.8µM*	-26.3%	u	33.0%
O=C(c1cc(Cl)ccc1F)N1CCCC(Nc2ccc3c(c2)OCCO3)C1 (configuration not stated)	-0.9	-16.8	u	79.4µM*	u	-12.8%
CCN(CC)S(=O)(=O)c1cccc(N=NC2=C(O)CCCC2=O)c1	2.7	-23.1	u	u	-26.6%	22.8%
SMILES	CtBP-E1A blk	Six1-Eya2 blk	BAZ2B inh	G9a inh	JMJD2A Tudor inh	HP1b chromo inh
COc1cccc(NC(=O)C2Cc3ccccc3CN2C(=O)c2ccco2)c1 (configuration not stated)	2.6	9.2	-13.5%	35.5µM*	-27.4%	-14.0%
CC(=O)Nc1ccc(S(=O)(=O)N2CCN(S(=O)(=O)c3ccc4c(c3)OCCO4)CC2)cc1	x	x	x	x	-5.4%	x
CCOc1ccc(CCNC(=O)c2nn(-c3ccc(OC)cc3)c(=O)c3c2c2ccccc2n3C)cc1OCC	x	x	x	8.2%[59 µM]	-19.7%	16.4%
COC(=O)c1ccc2c(=O)n(Cc3ccc(C(=O)NCCCN4CCC(C)CC4)cc3)c(=S)[nH]c2c1	0.0	-10.7	-25.3%	35.5µM*	-22.6%	28.5%
CCCCNC(=O)Cn1c(=O)cc(C)c2c(C)nn(-c3ccc(CC)cc3)c21	x	x	-2.5%	6.9%[59 µM]	-11.3%	31.8%
Cc1cnc(NC(=O)CN2C(=O)C3CC=CCC3C2=O)s1 (configuration not stated)	-7.8	0.2	x	5.7%[59 µM]	56.2µM*	5.4%
CC(C)N1CCN(Cc2cccc(-c3ccco3)c2)CC1CCO (configuration not stated)	-5.2	-2.7	-31.2%	25.1µM*	-18.1%	-12.0%
CCOC(=O)c1c(C)[nH]c(N=Nc2cccc(OC)c2)c1C	0.0	-4.2	22.4µM*	31.6µM*	28.2µM*	50.1µM*
CC(=O)Nc1ccc(Nc2ncnc3ccccc23)cc1	x	x	-22.3%	u	x	x
CCC1NC(=O)C(NC(=O)c2ncccc2O)C(C)OC(=O)C(c2ccccc2)NC(=O)C2CC(=O)CCN2C(=O)C(Cc2ccccc2)N(C)C(=O)C2CCCN2C1=O (configuration not stated)	x	x	x	-31.5%[2.33 µM]	x	x
CN(C)c1ccc(NC(=O)CN2CCC(N3CCCCC3)CC2)cc1	10.7	-0.8	44.7µM*	2.24µM*	u	u
COc1ccc(-n2nc3c(N4CCC(C(=O)NCc5cccc(F)c5)CC4)nnc(C)c3c2C)cc1	x	x	u	u	-33.1%	59.4%
CCOC(=O)CCn1nc(C)c2c(C)n(-c3ccccc3)nc2c1=O	x	x	-2.6%	4.8%[59 µM]	2.3%	33.0%
Cc1ccc(NC(=O)CNCc2ccccc2)c(Br)c1	3.2	5.7	4.6%	51.4%[59 µM]	-12.3%	36.9%
Cc1nc2cccc(C(=O)Oc3ccc([N+](=O)[O-])cc3)c2o1	-14.8	-81.7*	-5.6%	-0.3%	-32.6%	23.4%
COc1cccc(C(=O)Nc2ccccc2OCc2cc(=O)n3cc(C)ccc3n2)c1	x	x	8.4%	5.1%[59 µM]	-6.5%	13.8%[57 µM]
CCCN1CCN(CC(=O)Nc2nnc(C)s2)CC1	x	8.3	-28.7%	x	-9.0%	12.5%
